Results taken from ChEMBL document CHEMBL5308504, “Tm Shift (DSF) assay results for EUbOPEN Chemogenomics Library” (2023).

molecular target: Cyclin-dependent kinase 2 (Homo sapiens) (UniProt P24941); conditions: Compound concentration 20.0 uM, Protein concentration 2.0 uM, Result type QC Liability

Row | SMILES | ΔTm [°C]
1 | O=C1CN(c2ccccc2F)C(NCCN2CCOCC2)=C1c1nc2cc(Br)ccc2c(=O)[nH]1 | 0.68
2 | CCN(CC)C/C=C/C(=O)Nc1cc2c(Nc3ccc(F)c(Cl)c3)ncnc2cc1OCC1CC1 | -0.55
3 | Cn1cc(Nc2nccc(N3CC4CCC(C3)N4C(=O)[C@@H]3CC3(F)F)n2)cn1 | 2.84
4 | O=C(Cc1ccccc1[N+](=O)[O-])Nc1ccc(-c2ccc(C(O)(C(F)(F)F)C(F)(F)F)cc2F)cc1 | 2.11
5 | N=C(N)NCCC[C@H](NC(=O)CC1(CC(=O)N2CCN(C(c3ccccc3)c3ccccc3)CC2)CCCC1)C(=O)NCc1ccccc1 | -1.78
6 | COC(=O)c1sccc1S(=O)(=O)Nc1ccc(Nc2ccccc2)cc1OC | 0.72
7 | O=C(O)CCC/C=C\C[C@@H]1[C@@H](/C=C/[C@@H](O)COc2cccc(C(F)(F)F)c2)[C@H](O)C[C@@H]1O | 0.59
8 | CC(C)(O)CNC(=O)N1C(=O)N(c2cccc(C(F)(F)F)c2)C2=C(C(=O)CC2)[C@@H]1c1ccc(C#N)cc1 | 0.61
9 | O=C(Nc1snnc1C(=O)Nc1ccc(N2CCCC2)cc1)c1cncc(C(F)(F)F)c1 | 0.59
10 | CCc1c(-c2ccc3[nH]ncc3c2)cnc(N)c1-c1ccc(O)cc1 | 2.8
11 | COc1cc(-c2cc3ncccc3c(O[C@@H](C)[C@H]3CNC(=O)C3)n2)cc(OC)c1OC | 0.19
12 | Cc1cccc(-c2nn3c(c2-c2ccnc4ccc(C(N)=O)cc24)CCC3)n1 | 0.75
13 | Cc1[nH]nc(C(F)(F)F)c1Cc1sc2c(c1C(=O)N1C[C@](C)(O)CO1)c(=O)n(C)c(=O)n2C(C)C | 0.67
14 | O=C(NCCN1CCOCC1)c1ccc2nn(CCOc3ccc(Cl)cc3)cc2c1 | 0.59
15 | COc1c(NC(=O)c2cc3cccc(Oc4ccnc(C(=O)N5CCN(C)CC5)c4)c3n2C)cc(C(C)(C)C)cc1NS(C)(=O)=O | -0.2
16 | CC(C)N(C(=O)C1CCOCC1)c1cc(F)c(Oc2ncc(Cn3nccn3)cc2C(F)(F)F)cc1C(=O)O | 0.2
17 | Cc1cc(NC(=O)c2cccc(NC(=O)/C=C/CN(C)C)c2)ccc1Nc1nccc(-c2cccnc2)n1 | 1.64
18 | CN1CC(=O)N(C)c2cnc(Nc3ccc(NC(=O)Nc4cccc(C(=O)O)c4)cc3)nc21 | -0.17
19 | N[C@@H]1CCCN(c2c(/C=C3\SC(=O)NC3=O)cccc2-c2ccccc2)C1 | 2.37
20 | CCCCCCCC/C=C\CCCCCCCC(=O)NCCO | -0.92

Row | SMILES | ΔTm [°C]
21 | CNC(=O)c1cccc(-c2ccc3c(N4CCOC[C@@H]4C)nc(N4CCOC[C@@H]4C)nc3n2)c1 | 0.33
22 | Cc1cc(C2CCCNC2)ccc1Nc1ncc(Br)c(NCc2cccc3c2C(C)(C)C(=O)N3)n1 (stereo not drawn) | 2.03
23 | CCC(=O)N[C@H]1CC[C@@H](C(=O)N(C)c2ccc(-c3nc4ccccc4o3)cc2)C1 | 0.83
24 | Cc1nn(-c2nc3ccc(Cl)c(Cl)c3[nH]2)c(O)c1C1OC(=O)c2ccccc21 (stereo not drawn) | 2.69
25 | CC(C)(C)NC(=O)c1cncn1C1CCN(c2ccc(-c3nnc(C(F)(F)F)o3)cn2)CC1 | 0.97
26 | CN[C@@H](C)C(=O)N[C@H](C(=O)N1CCC[C@H]1C(=O)N[C@@H]1CCCc2ccccc21)C1CCCCC1 | 0.07
27 | CC1(C)C[C@@H]1C(=O)N/C(=C\CCCCSC[C@H](N)C(=O)O)C(=O)O | 0.8
28 | CNc1nc(-c2ccc3c(N)n[nH]c3c2)cc(N2C[C@@H](C(=O)NC3CCCCC3)CC[C@H]2C)n1 | -0.54
29 | CCNC1=N[C@@H]2[C@@H](O)[C@H](O)[C@@H](CO)O[C@@H]2S1 | 0.73
30 | CCOc1ccc(S(=O)(=O)Nc2ccc(Cl)cc2C#Cc2cnc(C(=O)O)cc2OC)c2ncccc12 | -1.65
31 | CN(C)[C@H]1CC[C@H](Nc2ncc3ncnc(Nc4ccc(F)c(Cl)c4)c3n2)CC1 | 1.27
32 | COc1ncc(-c2cc(-c3ncc(CN4C[C@@H](C)O[C@@H](C)C4)o3)c3cn[nH]c3c2)cc1NS(C)(=O)=O | 0.2
33 | COc1ccccc1Nc1nc(-c2nn(Cc3c(F)cc(OCCCO)cc3F)c3ccccc23)ncc1OC | -0.43
34 | CCOC(=O)N1CCC(CN(Cc2ccc(Cl)cc2)Cc2ccc([N+](=O)[O-])s2)C1 (stereo not drawn) | 0.83
35 | COc1ccc(CSc2nnc(-c3ccc4ncsc4c3)o2)cc1C(F)(F)F | 0.54
36 | O=C(Nc1ccc(C(O)(C(F)(F)F)C(F)(F)F)cc1)c1ccc(C(F)(F)F)cc1 | 1.61
37 | COc1cc(-c2cncc(-c3ccc(N4CCN(C(C)C)CC4)cc3)c2C)cc(F)c1C(=O)N1CCCC1 | 0.41
38 | CN1CCN(C(=O)c2ccc3cc2OCCOCCNc2ccn4ncc-3c4n2)CC1 | 0.81
39 | CC(C)Nc1ncnc2cc(OCc3cccc([S@@](C)(=N)=O)c3)c(Br)cc12 | 0.49

molecular target: Casein kinase I isoform delta (Homo sapiens) (UniProt P48730); conditions: Compound concentration 20.0 uM, Protein concentration 2.0 uM, Result type QC Liability
Sequence (P48730 whole entry, looked up, canonical isoform): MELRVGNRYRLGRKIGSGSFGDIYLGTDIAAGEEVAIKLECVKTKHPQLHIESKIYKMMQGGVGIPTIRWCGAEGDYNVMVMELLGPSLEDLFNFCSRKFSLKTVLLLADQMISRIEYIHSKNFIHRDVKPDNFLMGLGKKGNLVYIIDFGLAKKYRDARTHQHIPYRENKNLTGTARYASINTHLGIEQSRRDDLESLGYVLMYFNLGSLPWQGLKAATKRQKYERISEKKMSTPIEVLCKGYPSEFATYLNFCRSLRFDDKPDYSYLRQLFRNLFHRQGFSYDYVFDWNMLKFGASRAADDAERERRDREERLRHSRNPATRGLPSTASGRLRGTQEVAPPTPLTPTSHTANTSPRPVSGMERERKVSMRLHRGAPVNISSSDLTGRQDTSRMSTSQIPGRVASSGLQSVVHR

Row | SMILES | ΔTm [°C]
40 | O=C1CN(c2ccccc2F)C(NCCN2CCOCC2)=C1c1nc2cc(Br)ccc2c(=O)[nH]1 | 0.32
41 | CCN(CC)C/C=C/C(=O)Nc1cc2c(Nc3ccc(F)c(Cl)c3)ncnc2cc1OCC1CC1 | 0.34
42 | Cn1cc(Nc2nccc(N3CC4CCC(C3)N4C(=O)[C@@H]3CC3(F)F)n2)cn1 | 0.33
43 | O=C(Cc1ccccc1[N+](=O)[O-])Nc1ccc(-c2ccc(C(O)(C(F)(F)F)C(F)(F)F)cc2F)cc1 | -0.86
44 | N=C(N)NCCC[C@H](NC(=O)CC1(CC(=O)N2CCN(C(c3ccccc3)c3ccccc3)CC2)CCCC1)C(=O)NCc1ccccc1 | 0.02
45 | COC(=O)c1sccc1S(=O)(=O)Nc1ccc(Nc2ccccc2)cc1OC | 0.45
46 | O=C(O)CCC/C=C\C[C@@H]1[C@@H](/C=C/[C@@H](O)COc2cccc(C(F)(F)F)c2)[C@H](O)C[C@@H]1O | 0.07
47 | CC(C)(O)CNC(=O)N1C(=O)N(c2cccc(C(F)(F)F)c2)C2=C(C(=O)CC2)[C@@H]1c1ccc(C#N)cc1 | 0.18
48 | O=C(Nc1snnc1C(=O)Nc1ccc(N2CCCC2)cc1)c1cncc(C(F)(F)F)c1 | 1.04
49 | CCc1c(-c2ccc3[nH]ncc3c2)cnc(N)c1-c1ccc(O)cc1 | 1.28
50 | COc1cc(-c2cc3ncccc3c(O[C@@H](C)[C@H]3CNC(=O)C3)n2)cc(OC)c1OC | 1.43
51 | Cc1cccc(-c2nn3c(c2-c2ccnc4ccc(C(N)=O)cc24)CCC3)n1 | 3.53
52 | Cc1[nH]nc(C(F)(F)F)c1Cc1sc2c(c1C(=O)N1C[C@](C)(O)CO1)c(=O)n(C)c(=O)n2C(C)C | -0.27
53 | O=C(NCCN1CCOCC1)c1ccc2nn(CCOc3ccc(Cl)cc3)cc2c1 | 0.35
54 | COc1c(NC(=O)c2cc3cccc(Oc4ccnc(C(=O)N5CCN(C)CC5)c4)c3n2C)cc(C(C)(C)C)cc1NS(C)(=O)=O | 0.73
55 | CC(C)N(C(=O)C1CCOCC1)c1cc(F)c(Oc2ncc(Cn3nccn3)cc2C(F)(F)F)cc1C(=O)O | 0.07
56 | Cc1cc(NC(=O)c2cccc(NC(=O)/C=C/CN(C)C)c2)ccc1Nc1nccc(-c2cccnc2)n1 | 4.02
57 | CN1CC(=O)N(C)c2cnc(Nc3ccc(NC(=O)Nc4cccc(C(=O)O)c4)cc3)nc21 | 0.58
58 | N[C@@H]1CCCN(c2c(/C=C3\SC(=O)NC3=O)cccc2-c2ccccc2)C1 | 0.88
59 | CCCCCCCC/C=C\CCCCCCCC(=O)NCCO | -0.85

Row | SMILES | ΔTm [°C]
60 | CNC(=O)c1cccc(-c2ccc3c(N4CCOC[C@@H]4C)nc(N4CCOC[C@@H]4C)nc3n2)c1 | 0.36
61 | Cc1cc(C2CCCNC2)ccc1Nc1ncc(Br)c(NCc2cccc3c2C(C)(C)C(=O)N3)n1 (stereo not drawn) | 0.34
62 | CCC(=O)N[C@H]1CC[C@@H](C(=O)N(C)c2ccc(-c3nc4ccccc4o3)cc2)C1 | 0.61
63 | Cc1nn(-c2nc3ccc(Cl)c(Cl)c3[nH]2)c(O)c1C1OC(=O)c2ccccc21 (stereo not drawn) | -0.14
64 | CC(C)(C)NC(=O)c1cncn1C1CCN(c2ccc(-c3nnc(C(F)(F)F)o3)cn2)CC1 | 0.21
65 | CN[C@@H](C)C(=O)N[C@H](C(=O)N1CCC[C@H]1C(=O)N[C@@H]1CCCc2ccccc21)C1CCCCC1 | 1.13
66 | CC1(C)C[C@@H]1C(=O)N/C(=C\CCCCSC[C@H](N)C(=O)O)C(=O)O | -0.09
67 | CNc1nc(-c2ccc3c(N)n[nH]c3c2)cc(N2C[C@@H](C(=O)NC3CCCCC3)CC[C@H]2C)n1 | 0.18
68 | CCNC1=N[C@@H]2[C@@H](O)[C@H](O)[C@@H](CO)O[C@@H]2S1 | 0.01
69 | CCOc1ccc(S(=O)(=O)Nc2ccc(Cl)cc2C#Cc2cnc(C(=O)O)cc2OC)c2ncccc12 | -1.46
70 | CN(C)[C@H]1CC[C@H](Nc2ncc3ncnc(Nc4ccc(F)c(Cl)c4)c3n2)CC1 | 1.07
71 | COc1ncc(-c2cc(-c3ncc(CN4C[C@@H](C)O[C@@H](C)C4)o3)c3cn[nH]c3c2)cc1NS(C)(=O)=O | 0.38
72 | COc1ccccc1Nc1nc(-c2nn(Cc3c(F)cc(OCCCO)cc3F)c3ccccc23)ncc1OC | -0.21
73 | CCOC(=O)N1CCC(CN(Cc2ccc(Cl)cc2)Cc2ccc([N+](=O)[O-])s2)C1 (stereo not drawn) | 1.17
74 | COc1ccc(CSc2nnc(-c3ccc4ncsc4c3)o2)cc1C(F)(F)F | -10.2
75 | O=C(Nc1ccc(C(O)(C(F)(F)F)C(F)(F)F)cc1)c1ccc(C(F)(F)F)cc1 | 1.47
76 | COc1cc(-c2cncc(-c3ccc(N4CCN(C(C)C)CC4)cc3)c2C)cc(F)c1C(=O)N1CCCC1 | 0.26
77 | CN1CCN(C(=O)c2ccc3cc2OCCOCCNc2ccn4ncc-3c4n2)CC1 | 0.3
78 | CC(C)Nc1ncnc2cc(OCc3cccc([S@@](C)(=N)=O)c3)c(Br)cc12 | 1.35
